Compound activity: PubChem BioAssay, National Center for Advancing Translational Sciences (NCATS)
ATXN2 expr inh – ATXN2 expression inhibition; HEK-293 ATXN2-luciferase reporter, luminescence, 24 h; Potency, µM (doses to about 57 µM), without a hit: top-dose activity change, negative = inhibition, actives largely listed as inhibitors; 360,000 tested, 0.72% active; also: % is scaled to controls: 0 for no effect and ±100 for the full control effect; nearly all actives have a fitted effect of over 55% in size
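qHTS (up to 57 uM final) was run with 24 h compound exposure of reporter cells at 37 °C. Each well was multiplexed: SteadyGlo luminescence measured ATXN2-luciferase expression after a fluorogenic Gly-Phe-AFC viability readout (25 uM final).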
HepG2 tox – counter-screen for TGF-b inhibitors: cytotoxicity in HepG2 cells; HepG2 CAGA-GFP viability, ATP luminescence, 18 h; Potency, µM (doses to about 46.1 µM), for the others: at the top dose activity change, negative = cytotoxicity, most hits filed as cytotoxic; 410,000 tested, 0.76% active; AID 588856
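CellTiter-Glo luminescence gave cytotoxicity after 18 hours at 37 degrees C. The cells were HepG2 CAGA-GFP in 1% FBS DMEM, stimulated with 500 pg/mL TGF-beta after compound addition. %Activity was normalised to no-cell wells (complete cell-killing) and DMSO (no toxicity), and curves were fitted and classified.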
ALOX12 inh – blocks human arachidonate 12S-lipoxygenase; P18054; purified 12hLO, xylenol orange hydroperoxide absorbance; Potency, µM (highest dose often 108 µM), for the others: top-dose activity change, negative = inhibition, usual class: inhibitors; 580,000 tested, 1.1% active; AID 1671190; also: % is scaled to controls: 0 for no effect and ±100 for the full control effect
Target sequence (P18054 whole entry, looked up): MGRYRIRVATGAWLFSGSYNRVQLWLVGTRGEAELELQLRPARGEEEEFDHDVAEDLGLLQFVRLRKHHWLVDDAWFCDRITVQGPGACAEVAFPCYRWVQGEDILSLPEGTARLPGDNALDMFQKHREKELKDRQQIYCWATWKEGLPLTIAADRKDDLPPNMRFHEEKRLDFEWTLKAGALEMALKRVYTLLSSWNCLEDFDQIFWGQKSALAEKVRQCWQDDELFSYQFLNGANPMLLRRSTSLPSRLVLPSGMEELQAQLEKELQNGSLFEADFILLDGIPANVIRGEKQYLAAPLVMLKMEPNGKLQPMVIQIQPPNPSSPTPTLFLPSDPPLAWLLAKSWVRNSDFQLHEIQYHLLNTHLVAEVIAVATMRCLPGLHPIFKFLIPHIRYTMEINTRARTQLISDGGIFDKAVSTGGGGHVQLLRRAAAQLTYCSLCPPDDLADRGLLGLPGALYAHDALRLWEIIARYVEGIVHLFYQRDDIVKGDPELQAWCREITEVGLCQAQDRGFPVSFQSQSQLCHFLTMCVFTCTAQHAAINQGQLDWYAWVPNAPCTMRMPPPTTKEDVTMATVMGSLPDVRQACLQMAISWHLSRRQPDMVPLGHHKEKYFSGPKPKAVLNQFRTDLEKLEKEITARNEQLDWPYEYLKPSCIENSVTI
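Hydroperoxide product was detected by ferrous iron/xylenol orange as the 573 to 405 nm absorbance ratio. Arachidonic acid at 40 uM (final) was turned over for 30 min at room temperature by 150 nM human 12hLO, pH 7.0 Hepes buffer, after 15 min compound preincubation.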
ATXN viability – cell viability loss in ATXN counter-screen | S2 cells (HEK-293 line with an ATXN2-luciferase reporter) viability, CellTiter-Fluor protease fluorescence, 24 h | Potency, µM (titrated, usually from 56.7 µM), usual class: cytotoxic | 400,000 tested, 0.49% active | AID 651635; also: nearly all actives have a fitted effect of over 40% in size
TGFb inhibitor – inhibitors of TGF-b signaling. HepG2 CAGA-GFP TGF-b/SMAD3 reporter, GFP fluorescence, 18 h; TGF-beta stimulated, 500 pg/mL final. Potency, µM (series often up to 46.1 µM), inactives show top-dose activity, negative = inhibition, actives largely listed as inhibitors. 410,000 tested, 1.2% active. AID 588855; also: % is scaled to controls: 0 for no effect and ±100 for the full control effect; nearly all actives have a fitted effect of over 65% in size
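Using HEPG2 CAGA-GFP reporter cells at 1000 cells/well, we pinned test compounds, stimulated with recombinant TGF-beta (500 pg/mL final) and measured total well GFP after 18 h.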
* marks the source's active call; other numbers are inactive results; ! = not active in a repeat; [ ] = remark or other dose. The list is not random: actives were taken first. Their share in the collection is about 2.7%. Calls follow the shape of the dose curve; as a rule, active = well fitted curve in the direction sought with a large enough effect; inconclusive = small, poorly fitted or top-dose-only effect, or another doubt; inactive = no such curve, though single readings can be large; an effect the other way counts as inactive or inconclusive. Potency is read from the fitted curve at half-maximal effect.

What do the screens show for `COc1ccccc1CNS(=O)(=O)c1ccc2[nH]c3c(c2c1)CCCCC3`?
ATXN2 expr inh: 0%; HepG2 tox: -57%; ALOX12 inh: 10%; ATXN viability: inconclusive; TGFb inhibitor: 11µM*

Results for CSCC[C@@H]1NC(=O)c2cc(NC(=O)Cn3ccc4ccccc43)ccc2NC1=O ?
ALOX12 inh: 35µM*

How did CC(C)(C)Nc1nc2cc([N+](=O)[O-])ccc2o1 do in these assays?
HepG2 tox: -4%; ALOX12 inh: 143%; ATXN viability: inactive; TGFb inhibitor: -2%

What do the screens show for `COc1cccc(C(C)(O)c2nc(-c3cccs3)cs2)c1` (configuration not stated)?
ATXN2 expr inh: -1%; HepG2 tox: -16%; ALOX12 inh: 4.5µM*; ATXN viability: inactive; TGFb inhibitor: -9%

What do the screens show for `O=C(NCCc1ccc(C(F)(F)F)cc1)C12CC3CC(CC(Cl)(C3)C1)C2`?
ALOX12 inh: -4%

Results for CC1=CC(=O)[C@H]2C[C@@H]1C2(C)C ?
ALOX12 inh: -5%[176 µM]

Results for O=C(CCc1ncc(-c2c(F)cccc2F)o1)N1CCN(S(=O)(=O)c2ccccc2Cl)CC1 ?
ALOX12 inh: 37%

What do the screens show for `Cc1oc(-c2nc(C#N)c(NCc3cccnc3)o2)cc1S(=O)(=O)N1CCCCCC1`?
ALOX12 inh: 48%

How did CCOC(=O)c1c(-c2ccc(OC)cc2)csc1/N=C/N(C)C do in these assays?
ATXN2 expr inh: -14%; HepG2 tox: -47%; ALOX12 inh: 16%; ATXN viability: inactive; TGFb inhibitor: -2%

Results for CN(CC(=O)Nc1ccc(F)cc1)C(=O)c1cc(-c2ccco2)nc2ccccc12 ?
ATXN2 expr inh: -22%; HepG2 tox: -6%; ALOX12 inh: 14µM*; ATXN viability: inactive; TGFb inhibitor: 0%

What do the screens show for `O=C(c1ccccc1)N(C(=O)c1ccccc1)c1ccccc1`?
HepG2 tox: -12%; ALOX12 inh: -13%; ATXN viability: inactive; TGFb inhibitor: 8%

Results for Cc1c(C(=O)COC(=O)CCCNS(=O)(=O)c2cccs2)oc2ccccc12 ?
ALOX12 inh: -1%

What do the screens show for `O=C(O)CCC(=O)N1N=C(c2ccc3c(c2)OCO3)CC1c1ccccc1` (configuration not stated)?
ALOX12 inh: 17%

How did CCSc1ccccc1C(=O)NC12CC3CC(CC(C3)C1)C2 do in these assays?
ALOX12 inh: 10%

How did O=C(C=Cc1ccccc1)c1c[nH]c2ccccc2c1=O do in these assays?
ATXN2 expr inh: inconclusive; HepG2 tox: -17%; ALOX12 inh: -10%; ATXN viability: inconclusive; TGFb inhibitor: inconclusive

Results for CC1CCN(C(=O)C(=O)N2CCN(c3nc(-c4ccco4)c4c(c3C#N)CC(C)(C)OC4)CC2)CC1 ?
ALOX12 inh: 14µM*

What do the screens show for `C#CCNC(=O)c1sc(C(C)C)nc1C`?
ALOX12 inh: 30%

How did CCCCCCCCC/C=N/NC(=S)NC1CCCCC1 do in these assays?
ALOX12 inh: 28µM*

What do the screens show for `CCN1CCN(Cc2c(O)ccc3oc(C)c(C(=O)Nc4cccc(C(F)(F)F)c4)c23)CC1`?
ATXN2 expr inh: inconclusive; HepG2 tox: 13µM*; ALOX12 inh: -24%; ATXN viability: inconclusive; TGFb inhibitor: inconclusive

What do the screens show for `CCOc1ccc(NC(=O)c2ccc3c(=O)n4c(nc3c2)CCCCC4)cc1`?
ATXN2 expr inh: -7%; HepG2 tox: 8.9µM*!; ALOX12 inh: 1%; ATXN viability: inactive; TGFb inhibitor: 6%

Results for COc1cccc(-c2cccc(COc3cnc4c(ccn4CC(=O)O)c3)c2)c1F ?
ALOX12 inh: 50µM*

How did O=C(/C=C/c1ccccc1)Nc1cccc(S(=O)(=O)Nc2ccccc2F)c1 do in these assays?
ATXN2 expr inh: 1%; HepG2 tox: -36%; ALOX12 inh: 22µM*; ATXN viability: inactive; TGFb inhibitor: 0%

How did CN1CCN(C2Cc3ccccc3Sc3cc(C(F)(F)F)ccc32)CC1 (configuration not stated) do in these assays?
ATXN2 expr inh: inconclusive; HepG2 tox: 20µM*; ALOX12 inh: inconclusive; TGFb inhibitor: inconclusive

How did COc1ccc(S(=O)(=O)Oc2ccc3oc(=O)cc(-c4cc5cccc(OC)c5o4)c3c2)cc1 do in these assays?
ALOX12 inh: 12%

How did O=C1Cc2cc(-c3csc(NC4CCCCC4)n3)cc3c2N1CCC3 do in these assays?
ALOX12 inh: 11µM*

What do the screens show for `COc1ccc2cc1Nc1ccc(cc1)C[C@H](NCc1ccc(O)cc1)C(=O)N(C)[C@H](C(=O)NCCOc1ccccc1)C2`?
ALOX12 inh: 1%

What do the screens show for `O=C(NC1CC1)c1ccc(NC(=O)c2cc(-c3ccco3)nc3ccccc23)cc1`?
ALOX12 inh: 10µM*

What do the screens show for `O=C(O)c1ccc(N=NNc2cccc([N+](=O)[O-])c2)cc1`?
ATXN2 expr inh: 35%; HepG2 tox: -7%; ALOX12 inh: -17%; ATXN viability: inactive; TGFb inhibitor: 1%

What do the screens show for `Cc1ccc(CNC(=O)c2cccc(-c3ccc(S(=O)(=O)N4CCCCC4)cc3)c2)cc1`?
ALOX12 inh: -21%

Results for CC(=O)OCC1=C(C(=O)O)N2C(=O)C(NC(=O)c3ccc(COc4c(C)cccc4Cl)o3)C2SC1 (configuration not stated) ?
ATXN2 expr inh: 3%; HepG2 tox: -14%; ALOX12 inh: inconclusive; ATXN viability: inactive; TGFb inhibitor: -1%

Results for COc1ccc(-c2c(C)oc3c(C)c(OCCN4CCCCC4)ccc3c2=O)cc1 ?
ALOX12 inh: -2%

Results for CC(C)(C)CC(C)(C)SSc1n[nH]c(=S)s1 ?
ATXN2 expr inh: -6%; HepG2 tox: -4%; ALOX12 inh: 35µM*; ATXN viability: inactive; TGFb inhibitor: 0%

Results for Cc1ccc(C(=O)N2CCC3(CC2)NC(=O)N(c2ccccc2)N3)cc1F ?
ALOX12 inh: 4µM*
